In experiment [1] the target is Protein Mdm4 (Homo sapiens) + E3 ubiquitin-protein ligase Mdm2 (Homo sapiens) (UniProt O15151+Q00987). The experiment is described as follows: human Mdm2/MdmX binding disruption – cell-based, luminescence, single concentration, set 2, confirmation (AID 504601;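 active = mean inhibition of the luminescence signal across two replicates at or above 26 percent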). The conditions noted are these: SaOS-2 split-luciferase Mdm2/MdmX complementation, at 8 µM, active compounds read high.
Chain of Protein Mdm4 (Homo sapiens) + E3 ubiquitin-protein ligase Mdm2 (Homo sapiens) (O15151 whole entry, looked up): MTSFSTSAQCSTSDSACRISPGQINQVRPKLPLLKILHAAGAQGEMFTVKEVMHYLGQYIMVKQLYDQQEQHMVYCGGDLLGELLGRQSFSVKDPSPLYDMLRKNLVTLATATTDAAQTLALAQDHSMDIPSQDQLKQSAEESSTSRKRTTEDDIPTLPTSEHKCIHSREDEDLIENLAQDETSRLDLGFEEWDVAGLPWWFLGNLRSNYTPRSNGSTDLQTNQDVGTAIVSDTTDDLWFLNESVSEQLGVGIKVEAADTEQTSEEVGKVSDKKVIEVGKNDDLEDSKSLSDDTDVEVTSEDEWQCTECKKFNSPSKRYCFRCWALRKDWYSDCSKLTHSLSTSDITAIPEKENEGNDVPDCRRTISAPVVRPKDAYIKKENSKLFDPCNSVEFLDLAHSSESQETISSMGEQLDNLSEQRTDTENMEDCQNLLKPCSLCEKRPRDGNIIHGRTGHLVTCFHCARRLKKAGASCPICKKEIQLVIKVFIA
Chain of Protein Mdm4 (Homo sapiens) + E3 ubiquitin-protein ligase Mdm2 (Homo sapiens) (Q00987 whole entry, looked up): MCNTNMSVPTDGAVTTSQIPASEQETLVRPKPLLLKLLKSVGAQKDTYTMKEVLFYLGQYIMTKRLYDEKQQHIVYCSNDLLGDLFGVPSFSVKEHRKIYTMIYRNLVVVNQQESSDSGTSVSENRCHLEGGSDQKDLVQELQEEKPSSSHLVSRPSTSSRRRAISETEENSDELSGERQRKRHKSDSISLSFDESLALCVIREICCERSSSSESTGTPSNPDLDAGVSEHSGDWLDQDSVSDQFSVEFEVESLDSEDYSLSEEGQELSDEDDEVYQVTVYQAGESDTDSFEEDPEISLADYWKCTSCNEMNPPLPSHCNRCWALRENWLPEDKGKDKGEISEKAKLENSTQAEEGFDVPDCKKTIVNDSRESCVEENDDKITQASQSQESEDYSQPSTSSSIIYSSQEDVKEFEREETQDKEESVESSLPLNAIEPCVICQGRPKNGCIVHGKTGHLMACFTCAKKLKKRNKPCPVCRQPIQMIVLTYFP

Experiment [2] has as its target Sentrin-specific protease 8 (Homo sapiens) (UniProt Q96LD8). Briefly: human SENP8 peptidase blockers, hit retest – biochemical, luminescence, single concentration, confirmation (AID 488912;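 active = mean inhibition across replicates above about 50%, limit read from the data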). Conditions: Recombinant SENP8, Z-RLRGG-aminoluciferin luminescence, 60 min; at 12.5 µM; active compounds read high.
The target in experiment [3] is Sentrin-specific protease 6 (Homo sapiens) (UniProt Q9GZR1). The experiment is described as follows: inhibition of human SENP6 catalytic domain – biochemical, luminescence, single concentration, confirmation (AID 488915;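 active = mean inhibition above about 50% in the one-dose retest, limit read from the data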). Conditions: recombinant SENP6, Z-RLRGG-aminoluciferin luminescence; at 12.5 µM; active compounds read high.
Chain of Sentrin-specific protease 6 (Homo sapiens) (Q9GZR1 628-1112 limits assumed): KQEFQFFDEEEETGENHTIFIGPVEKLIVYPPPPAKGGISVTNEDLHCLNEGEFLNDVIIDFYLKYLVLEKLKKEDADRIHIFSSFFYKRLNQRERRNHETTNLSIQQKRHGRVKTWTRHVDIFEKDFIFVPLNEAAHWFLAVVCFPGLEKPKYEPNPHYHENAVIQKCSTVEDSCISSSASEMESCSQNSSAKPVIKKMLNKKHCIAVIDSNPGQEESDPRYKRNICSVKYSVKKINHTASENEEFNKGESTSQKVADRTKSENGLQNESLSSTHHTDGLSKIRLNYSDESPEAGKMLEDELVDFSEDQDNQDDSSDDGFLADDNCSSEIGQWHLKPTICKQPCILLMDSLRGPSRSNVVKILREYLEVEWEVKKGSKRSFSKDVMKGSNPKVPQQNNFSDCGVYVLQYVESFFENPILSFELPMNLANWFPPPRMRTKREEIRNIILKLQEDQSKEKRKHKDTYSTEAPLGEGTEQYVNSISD
Experiment [4] concerns the target Sentrin-specific protease 7 (Homo sapiens) (UniProt Q9BQF6). Briefly: human SENP7 peptidase blockers, hit retest – biochemical, luminescence, single concentration, confirmation (AID 488917;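 active = mean inhibition above about 50% in the one-dose retest, limit read from the data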). The conditions noted are these: recombinant SENP7, Z-RLRGG-aminoluciferin luminescence, 40 min; at 12.5 µM; active compounds read high.
In experiment [5] the target is Caspase-3 (Homo sapiens) (UniProt P42574). The experiment is described as follows: human caspase-3 activity blockade, out-of-family – biochemical, single concentration, selectivity assay for SENP inhibitor project, confirmation (AID 488918;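 active = mean inhibition above about 50%, limit read from the data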;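 note: plate controls were enzyme with DMSO for no effect and wells without caspase-3 for full effect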). Conditions: purified caspase-3, Z-DEVD-aminoluciferin luminescence, 60 min; at 12.5 µM; active compounds read high.
Chain of Caspase-3 (Homo sapiens) (P42574 28-227 limits assumed): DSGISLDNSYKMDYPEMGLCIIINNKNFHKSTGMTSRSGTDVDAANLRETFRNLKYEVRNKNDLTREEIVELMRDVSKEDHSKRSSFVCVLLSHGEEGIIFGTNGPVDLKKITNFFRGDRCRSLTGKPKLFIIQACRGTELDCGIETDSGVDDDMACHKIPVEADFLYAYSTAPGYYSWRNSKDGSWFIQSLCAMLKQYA
Experiment [6] can be described thus: Ultra-Glo luciferase signal interference – biochemical, single concentration, SENP8 reaction pre-completed, artefact control for SENP inhibitor project, confirmation (AID 488919;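 active = mean inhibition above about 50% when retested at one dose, limit read from the data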;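 note: plate controls were DMSO wells with completed reaction for no effect and substrate without enzyme for full effect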). Conditions: Pre-incubated SENP8/Z-RLRGG-aminoluciferin, luciferase luminescence interference; at 12.5 µM; active compounds read high.
Experiment [7] in a line: apoptosome-driven caspase-3 activation blockers – biochemical, fluorescence, DEVD-Rh110, 20 µM, confirmation (AID 504614).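 Note: plate controls were DMSO wells for no effect and DEVD-CHO caspase inhibitor control wells for full effect.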 Conditions: reconstituted apoptosome, caspase-3 DEVD-Rh110 fluorescence; at 20 µM; active compounds read high.
Experiment [8] is described as follows: detection-step artefacts after completed caspase reaction – biochemical, fluorescence, Rh110, 20 µM, artefact control for Apaf-1 inhibitor project, confirmation (AID 504615;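 active = signal rise of 40% or more at 20 µM, treated as a fluorescence artifact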). The conditions noted are these: quenched caspase reaction, at 20 µM, active compounds read high.
A short description of experiment [9]: fluorescence interference of Apaf-1 inhibitor hits, dose response, artefact control for Apaf-1 inhibitor project (AID 588538; call rule not given here). The conditions noted are these: fluorescence interference counterscreen, Apaf-1 assay format. For orientation: Counterscreens check selectivity or assay interference.

The other results are listed elsewhere or left out. Unmarked numbers belong to inactive results. Active and inactive are the calls of the source.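 Rule for the calls, unless noted: active = mean inhibition of at least 40% at 20 µM; inactive = the rest.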

These results are taken from PubChem BioAssay.

Usually inhibition stands for the drop in the measured response relative to a control, in per cent. In general, IC50 refers to the midpoint of a concentration-inhibition curve.

Chain of Sentrin-specific protease 7 (Homo sapiens) (Q9BQF6 706-1050 limits assumed): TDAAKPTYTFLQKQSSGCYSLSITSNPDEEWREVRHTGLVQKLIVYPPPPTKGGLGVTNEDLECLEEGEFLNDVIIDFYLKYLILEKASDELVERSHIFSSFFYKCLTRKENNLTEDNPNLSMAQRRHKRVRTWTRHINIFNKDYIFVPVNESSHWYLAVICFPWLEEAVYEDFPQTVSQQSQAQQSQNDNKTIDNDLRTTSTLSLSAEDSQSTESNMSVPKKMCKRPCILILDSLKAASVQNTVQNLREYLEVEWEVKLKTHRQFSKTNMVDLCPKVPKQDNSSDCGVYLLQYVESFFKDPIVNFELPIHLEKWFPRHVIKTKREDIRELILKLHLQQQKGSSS
Chain of Sentrin-specific protease 8 (Homo sapiens) (Q96LD8 whole entry, looked up, the tested form may be a part): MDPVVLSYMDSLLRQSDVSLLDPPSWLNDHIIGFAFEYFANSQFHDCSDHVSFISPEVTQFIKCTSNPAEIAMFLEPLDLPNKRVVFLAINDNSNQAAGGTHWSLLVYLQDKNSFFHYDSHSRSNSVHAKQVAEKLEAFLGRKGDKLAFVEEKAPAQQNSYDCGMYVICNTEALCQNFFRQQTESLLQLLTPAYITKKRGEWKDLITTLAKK

As for `COc1ccc(C(=O)NC2CCCc3c2cnn3-c2cccc(C)c2C)c(OC)n1` (configuration not stated), the inhibition in experiment [1] was 102% (active).
On to `CCN1C(=O)c2cccc3c(N)ccc1c23`, for which the inhibition in [2] was 22%; in experiment [3], 41.5%; in [4], 15.6%; in experiment [5], 2.1%; in experiment [6] it was -6.4%; in experiment [7] it was 70.1% (active). The activation (fluorescence interference) in experiment [8] is 2.39%. In addition, in [9], the IC50 was over 100 µM.
As to `O=[N+]([O-])c1c(NCCO)cc(Sc2nc3ccccc3s2)c2nonc12`, the inhibition in [1] is 102% (active); in experiment [7], 19.9%. The activation (fluorescence interference) in experiment [8] is 4.65%.
